Activity calls are given as the source filed them. Unless noted, the rule behind the calls is not given here.
What was measured:
[1] = test system: XIP peptide (Xip251-270) binding; test: XIP fragment 251-270 binding compounds – biochemical, small-molecule microarray, fluorescence 635/667 nm, 0.1 µg/mL protein, primary screen (AID 1182); details: fluorescent protein binding, 635 nm, higher = more signal, called active from +8 up or from −8 down
XIP peptide (Xip251-270) = test: compounds binding XIP fragment 251-270 – biochemical, small-molecule microarray, fluorescence 635/667 nm, 0.5 µg/mL protein, primary screen (AID 1183); details: fluorescence 635 nm, higher = more signal
[2] = blood-stage malaria parasite viability loss – strain 3D7, DAPI fluorescence, 100 nL, primary screen (AID 1184);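 note: parasites grown inside human red blood cells in medium with human serum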; details: P. falciparum 3D7 growth, 3 d, higher = more signal
[3] = biological target: Homeobox protein Hox-A13 (Mus musculus) (UniProt Q62424); test: disruptors of Hoxa13 oligonucleotide interaction – biochemical, fluorescence polarization, labeled oligonucleotide, primary screen (AID 1185); details: Hoxa13:DNA binding, 15 min, higher = more signal, called active from +8 up or from −8 down
Homeobox protein Hox-A13 (Mus musculus), sequence (Q62424 whole entry, looked up): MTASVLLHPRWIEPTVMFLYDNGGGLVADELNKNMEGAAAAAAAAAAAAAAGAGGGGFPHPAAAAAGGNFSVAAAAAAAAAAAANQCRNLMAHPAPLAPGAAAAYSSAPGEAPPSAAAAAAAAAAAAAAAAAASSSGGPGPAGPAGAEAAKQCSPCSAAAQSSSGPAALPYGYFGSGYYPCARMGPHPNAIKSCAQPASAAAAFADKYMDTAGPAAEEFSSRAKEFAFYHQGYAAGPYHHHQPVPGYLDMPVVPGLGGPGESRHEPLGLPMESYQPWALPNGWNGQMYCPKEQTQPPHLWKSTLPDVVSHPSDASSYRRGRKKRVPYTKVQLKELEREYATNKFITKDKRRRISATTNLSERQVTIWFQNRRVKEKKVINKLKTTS

[4] = blockers of DNA damage checkpoint Chk1 activation – imaging, HeLa, hydroxyurea, phospho-Chk1 antibody, percent positive cells, primary screen (AID 1186); details: hydroxyurea-induced phospho-Chk1 immunofluorescence imaging, higher = more signal
[5] = blockers of DNA damage checkpoint Chk1 activation – imaging, HeLa, hydroxyurea, phospho-Chk1 nuclear intensity, primary screen (AID 1187); details: hydroxyurea-induced phospho-Chk1 immunofluorescence imaging, higher = more signal

Compound | composite z-score [1] | composite z-score (XIP peptide (Xip251-270)) | z-score [2] | z-score [3] | z-score [4] | z-score [5]
O=C(O)C1=CC[C@H]2C(=O)N(c3ccccc3)C(=O)[C@@H]12 | 0.688 (inactive) | 0.783 | 0.0472 | -3.04 (inactive) | -0.416 (inactive) | -0.647 (inactive)
C=CCNC(=O)[C@@H]1[C@H]2C(=O)O[C@H](c3ccccc3)[C@H](c3ccccc3)N2[C@H](c2ccc(OCCO)cc2)[C@@]12C(=O)N(C(=O)OCCOC)c1ccccc12 | 1.44 (inactive) | 0.718 | -0.643 | -3.58 (inactive) | -0.0546 (inactive) | 0.0358 (inactive)
C=C(C(=O)CC[C@@H](OC(=O)c1ccccc1-c1ccccc1C(=O)O)c1ccc(OCCO)cc1)C(C)C | -0.206 (inactive) | 0.568 | -2.12 | -5.47 (inactive) | 0.468 (inactive) | 0.59 (inactive)
O=C(NCC(F)(F)F)[C@@H]1c2ccccc2C(=O)N(Cc2cc(C(F)(F)F)cc(C(F)(F)F)c2)[C@H]1c1ccc(CO)cc1 | -0.398 (inactive) | 0.637 | 0.362 | -2.44 (inactive) | -0.373 (inactive) | -0.356 (inactive)
C=CCNC(=O)[C@@H]1[C@H]2C(=O)O[C@H](c3ccccc3)[C@H](c3ccccc3)N2[C@H](c2ccc(O)cc2)[C@@]12C(=O)Nc1ccc(C#CC3=CCCCC3)cc12 | 1.79 (inactive) | 0.716 | 0.155 | 0.828 (inactive) | 0.0206 (inactive) | -0.275 (inactive)
C=CCNC(=O)[C@H]1[C@@H]2C(=O)O[C@@H](c3ccccc3)[C@@H](c3ccccc3)N2[C@@H](c2ccc(O)cc2)[C@]12C(=O)Nc1ccccc12 | -0.067 (inactive) | 0.821 | 0.478 | -3.97 (inactive) | 0.0866 (inactive) | 0.432 (inactive)
CN1C(=O)C2CC=C(C3=CCO[C@@H]3[C@H]3CCCN3S(=O)(=O)c3ccccc3[N+](=O)[O-])CC2C1=O (stereo partly specified) | 0.162 (inactive) | 0.728 | 0.561 | -6.57 (inactive) | -0.0719 (inactive) | 0.234 (inactive)
COCCCNC(=O)[C@@]1(c2ccc([N+](=O)[O-])cc2)CC(=O)N(C2CCCCC2)[C@@H]1c1ccc(CO)cc1I | 0.266 (inactive) | 0.728 | -0.768 | -4.5 (inactive) | 0.237 (inactive) | 0.36 (inactive)
COc1ccc([Si](C)(C)[C@H]2[C@H](CC(=O)N3CCC[C@H]3CO)O[C@@]3(C(=O)N(C)c4ccccc43)[C@@H]2C)cc1 | -0.216 (inactive) | 0.924 | 1.07 | -3.41 (inactive) | -0.529 (inactive) | -0.766 (inactive)
CCOC(=O)C[C@H]1[C@H](OC(=O)c2cc3ccccc3oc2=O)[C@@H](NC(=O)Cc2ccc(OC)cc2)c2cc(OCCCO)ccc2N1C(=O)Cc1ccc(OC)cc1 | -0.0664 (inactive) | 0.0609 | -0.912 | -5.1 (inactive) | 0.212 (inactive) | 0.199 (inactive)
C=C[C@H](OC)[C@@H](O)c1ccc(OC)c(O)c1 | -1.51 (inactive) | 1.1 | -0.874 | -1.36 (inactive) | 0.171 (inactive) | 0.705 (inactive)
CN(C)CCCCNC(=O)[C@H]1C[C@H]2C(=O)N[C@@H](CCCCN(C)C)C(=O)N2[C@H]1c1ccc(O)cc1 | 0.0043 (inactive) | 0.269 | -0.435 | 0.0335 (inactive) | -1.63 (inactive) | -1.46 (inactive)
COc1ccc([Si](C)(C)[C@@H]2[C@@H](CC(=O)N3Cc4ccccc4C[C@H]3CO)O[C@]3(C(=O)N(Cc4ccc(I)cc4)c4ccccc43)[C@H]2C)cc1 | 0.153 (inactive) | 0.477 | -2.83 | -2.35 (inactive) | -0.67 (inactive) | -0.295 (inactive)
C=CCNC(=O)[C@H]1[C@@H]2C(=O)O[C@@H](c3ccccc3)[C@@H](c3ccccc3)N2[C@@H](c2ccc(OCCO)cc2)[C@]12C(=O)Nc1ccc(C#Cc3ccc(OC)cc3)cc12 | 0.43 (inactive) | 0.773 | -2.39 | -0.279 (inactive) | 0.165 (inactive) | 0.202 (inactive)
C=CCC(OC(C)=O)[C@@H]1[C@@H](N(Cc2ccc(-c3ccccc3)cc2)C(=O)Cc2ccc(OC)cc2)c2cc(OCCCO)ccc2N1C(=O)c1ccc2ccccc2c1 (stereo partly specified) | -0.965 (inactive) | -0.0698 | -2.9 | -1.72 (inactive) | 0.443 (inactive) | 0.209 (inactive)
Cc1ccc(S[C@]2(C(=O)NCc3ccccc3)CC(=O)N(Cc3ccccc3C(F)(F)F)[C@@H]2c2ccc(CO)cc2I)cc1 | 0.404 (inactive) | 0.623 | 0.0951 | -2.23 (inactive) | 0.225 (inactive) | 0.923 (inactive)

Compound | composite z-score [1] | composite z-score (XIP peptide (Xip251-270)) | z-score [2] | z-score [3] | z-score [4] | z-score [5]
[N-]=[N+]=NCc1ccccc1C[C@]1(C(=O)N2CCCCC2)COC(c2ccc(OCCCO)cc2)=N1 | -0.061 (inactive) | 0.652 | -2.29 | -6.04 (inactive) | -0.749 (inactive) | -0.928 (inactive)
O=C1OC[C@@H](c2ccccc2)n2cc(/C=C/c3ccccc3)cc21 | 0.623 (inactive) | 0.505 | -0.0812 | 0.816 (inactive) | -0.481 (inactive) | -0.268 (inactive)
CCOC(=O)C[C@H]1[C@H](OC(=O)c2cc3ccccc3oc2=O)[C@@H](NC(=O)c2ccc(-c3ccccc3)cc2)c2cc(OCCCO)ccc2N1C(=O)Cc1ccc(OC)cc1 | 0.108 (inactive) | 0.437 | -0.638 | -3.12 (inactive) | 0.105 (inactive) | -0.0512 (inactive)
COC(=O)[C@@]1(Cc2ccc(F)cc2)[C@H]2c3cc(C(=O)N4CCCC4)n(Cc4ccc(C(F)(F)F)nc4)c3C[C@H]2CN1C(=O)c1ccccc1 | 0.216 (inactive) | 0.602 | -0.532 | -3.29 (inactive) | 0.278 (inactive) | 0.554 (inactive)
CC(C)c1ccc(NN2C(C(O)c3ccccc3)C=CC3C(=O)N(c4ccccc4)C(=O)C32)cc1 (stereo unspecified) | 0.542 (inactive) | 0.602 | -0.164 | -1.36 (inactive) | -1.43 (inactive) | -1.77 (inactive)
CN(C)C(=O)[C@]1(CCS(=O)(=O)c2ccccc2)N=C(c2ccc(OCCCO)cc2)O[C@@H]1c1ccccc1CN=[N+]=[N-] | 0.556 (inactive) | 0.816 | -2.13 | -4.39 (inactive) | -0.376 (inactive) | -0.0306 (inactive)
[N-]=[N+]=Nc1ccccc1C[C@@]1(C(=O)NCc2ccccc2)N=C(c2ccc(OCCCO)cc2)O[C@@H]1c1ccccc1 | -0.116 (inactive) | 0.746 | -2.51 | -2.4 (inactive) | -0.603 (inactive) | -0.942 (inactive)
CC1C2C(CCCO)=CC(C3C(=O)N(C)C(=O)C23)N1Cc1cccc(OC(F)(F)F)c1 (stereo unspecified) | 1.17 (inactive) | 0.806 | -1.7 | -7.46 (inactive) | -0.324 (inactive) | -0.301 (inactive)
C=C(COC)C(=O)CC[C@@H](OC(=O)c1ccccc1-c1ccccc1C(=O)O)c1ccccc1OCCO | 0.106 (inactive) | 0.17 | -2.51 | -5.71 (inactive) | 0.788 (inactive) | 0.888 (inactive)
COC(=O)[C@@]1(Cc2ccccc2)[C@H]2c3cc(C(=O)N(C)C)n(Cc4ccc(Cl)c(C(F)(F)F)c4)c3C[C@H]2CN1C(=O)c1ccccc1 | 0 (inactive) | 0.485 | -1.47 | -2.73 (inactive) | 0.435 (inactive) | 0.444 (inactive)
COc1ccc([Si](C)(C)[C@H]2[C@H](CCO)O[C@@]3(C(=O)N(Cc4ccccc4)c4ccc(NC(=O)[C@H](C)O)cc43)[C@@H]2C)cc1 | -0.0359 (inactive) | -0.313 | -2.6 | -5.67 (inactive) | -1.59 (inactive) | -0.751 (inactive)
CCCCC(=C=CC[C@@H](O)c1ccc(OCCO)cc1)CCO | 0.218 (inactive) | 0.336 | -1.39 | -3.71 (inactive) | 0.102 (inactive) | 0.509 (inactive)
CC1CC/C=C\[C@H]2OC34C=CCN(CCN5CCOCC5)C(=O)[C@H]3N(C(CO)C(C)C)C(=O)[C@@H]4C2C(=O)O1 (stereo partly specified) | 0.287 (inactive) | 0.054 | -0.0648 | -7 (inactive) | 0.607 (inactive) | 0.284 (inactive)
COCCOC(=O)N1C(=O)[C@@]2(c3cc(C#CC4=CCCCC4)ccc31)[C@H](c1ccc(O)cc1)N1[C@H](c3ccccc3)[C@H](c3ccccc3)OC(=O)[C@H]1[C@@H]2C(=O)N1CCc2cc(OC)c(OC)cc2C1 | 2.12 (inactive) | 0.556 | -2.06 | 0.0698 (inactive) | 0.301 (inactive) | 0.404 (inactive)
O=C1OCCC/C=C\[C@H]2OC34C=CCN(Cc5ccccc5)C(=O)[C@H]3N(CCO)C(=O)[C@@H]4C12 (stereo partly specified) | 1.68 (inactive) | -0.0058 | 0.499 | -5.69 (inactive) | -0.909 (inactive) | -0.375 (inactive)
